# PubChem BioAssay
# Unmarked numbers belong to inactive results. For some of these results: Entries with a potency or affinity are not part of this list. Calls of active or inactive are those of the source. Unless noted, no rule for the calls is given here.
# What was measured:
# [1] = antimalarial activity against Dd2 strain (AID 2302;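 active = growth inhibition above 50% at the single 2 µM test dose, taken to imply half-maximal potency below 2 µM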;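 also: 0% = DMSO untreated growth and 100% = chloroquine plus artemisinin killed control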); details: P. falciparum Dd2 in RBCs, LDH growth readout, 72 h; at 2 µM; active compounds read high
# [2] = human hepatoma cell viability loss – ATP luminescence, cytotoxicity control for P. falciparum antimalarial project, primary screen (AID 2303;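 active = inhibition above 50%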;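 also: 0% = DMSO wells and 100% = digitonin-killed cells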); details: HepG2 viability, 24-48 h, at 10 µM, active compounds read high
# [3] = target: L-lactate dehydrogenase (Plasmodium falciparum (isolate CDC / Honduras)) (UniProt Q27743); assay: PfLDH activity inhibition – cell lysate, 3D7 strain, counter-screen for P. falciparum growth inhibition project (AID 2304);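 also: 0% = vehicle and 100% = reference inhibitor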; details: P. falciparum 3D7 crude extract, LDH APAD/NBT absorbance; at 2 µM; active compounds read high
# Sequence of L-lactate dehydrogenase (Plasmodium falciparum (isolate CDC / Honduras)) (Q27743 whole entry, looked up): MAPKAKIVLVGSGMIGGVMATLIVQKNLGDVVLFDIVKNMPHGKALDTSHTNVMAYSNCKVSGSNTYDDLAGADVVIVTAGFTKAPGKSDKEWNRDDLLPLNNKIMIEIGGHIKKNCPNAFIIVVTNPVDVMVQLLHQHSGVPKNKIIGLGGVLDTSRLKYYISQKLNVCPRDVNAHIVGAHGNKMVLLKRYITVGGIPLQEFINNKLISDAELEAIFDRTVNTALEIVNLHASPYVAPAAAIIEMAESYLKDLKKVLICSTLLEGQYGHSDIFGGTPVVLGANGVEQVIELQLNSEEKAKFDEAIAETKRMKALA
# [4] = inhibition of 3D7 malaria parasite growth – strain 3D7 (AID 2306);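 also: 0% = DMSO wells and 100% = chloroquine plus artemisinin control wells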; details: P. falciparum 3D7 erythrocytic growth, LDH absorbance, 72 h; at 2 µM; active compounds read high
# [5] = target: Calcium-dependent protein kinase 1 (Plasmodium falciparum (isolate 3D7)) (UniProt P62344); assay: PfCDPK1 kinase inhibitors, biochemical, TCAMS library (AID 1159585; cut-off not given, nearly all actives have IC50 up to about 0.98 µM;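 also: inhibitors leave more ATP so luminescence rises with inhibition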); details: recombinant PfCDPK1, Kinase-Glo ATP depletion luminescence
# Sequence of Calcium-dependent protein kinase 1 (Plasmodium falciparum (isolate 3D7)) (P62344 whole entry, looked up): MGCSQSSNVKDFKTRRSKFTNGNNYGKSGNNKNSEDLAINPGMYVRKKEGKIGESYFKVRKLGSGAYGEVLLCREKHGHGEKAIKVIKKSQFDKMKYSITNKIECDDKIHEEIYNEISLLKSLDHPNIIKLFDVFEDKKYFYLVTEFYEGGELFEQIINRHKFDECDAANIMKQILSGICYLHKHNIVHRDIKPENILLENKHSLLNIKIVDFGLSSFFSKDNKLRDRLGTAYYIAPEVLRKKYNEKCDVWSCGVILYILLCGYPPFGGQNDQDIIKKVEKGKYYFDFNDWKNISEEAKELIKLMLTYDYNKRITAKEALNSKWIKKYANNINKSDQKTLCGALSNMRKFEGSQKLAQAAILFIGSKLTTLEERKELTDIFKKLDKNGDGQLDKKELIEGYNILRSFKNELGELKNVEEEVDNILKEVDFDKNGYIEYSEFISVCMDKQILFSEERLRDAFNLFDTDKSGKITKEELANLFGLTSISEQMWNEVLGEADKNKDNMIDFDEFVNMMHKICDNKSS
# [6] = target: Plasmodium falciparum protein kinase 6 (PK6, PF3D7_1337100) (UniProt Q8IDW1); assay: PfPK6 kinase inhibitors, biochemical, TCAMS library (AID 1159586); details: recombinant PfPK6, Kinase-Glo ATP depletion luminescence
# Sequence of Plasmodium falciparum protein kinase 6 (PK6, PF3D7_1337100) (Q8IDW1 1-305): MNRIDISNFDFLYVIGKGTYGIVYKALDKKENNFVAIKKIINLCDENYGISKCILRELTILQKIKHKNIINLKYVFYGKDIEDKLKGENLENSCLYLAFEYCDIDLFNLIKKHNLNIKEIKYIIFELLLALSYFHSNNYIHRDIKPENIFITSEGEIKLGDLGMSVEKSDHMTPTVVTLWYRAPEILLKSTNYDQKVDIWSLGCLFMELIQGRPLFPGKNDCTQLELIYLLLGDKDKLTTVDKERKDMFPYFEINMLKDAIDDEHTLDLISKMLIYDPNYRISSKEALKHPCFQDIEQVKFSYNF
# [7] = target: Protein kinase 7 (PK7), Plasmodium falciparum 3D7 (PF3D7_0213400) (UniProt Q7YTF7); assay: inhibition of Plasmodium PK7 catalytic activity – biochemical, TCAMS antimalarial set, Kinase-Glo luminescence (AID 1159587); details: recombinant PfPK7, Kinase-Glo ATP depletion luminescence
# Sequence of Protein kinase 7 (PK7), Plasmodium falciparum 3D7 (PF3D7_0213400) (Q7YTF7 1-343): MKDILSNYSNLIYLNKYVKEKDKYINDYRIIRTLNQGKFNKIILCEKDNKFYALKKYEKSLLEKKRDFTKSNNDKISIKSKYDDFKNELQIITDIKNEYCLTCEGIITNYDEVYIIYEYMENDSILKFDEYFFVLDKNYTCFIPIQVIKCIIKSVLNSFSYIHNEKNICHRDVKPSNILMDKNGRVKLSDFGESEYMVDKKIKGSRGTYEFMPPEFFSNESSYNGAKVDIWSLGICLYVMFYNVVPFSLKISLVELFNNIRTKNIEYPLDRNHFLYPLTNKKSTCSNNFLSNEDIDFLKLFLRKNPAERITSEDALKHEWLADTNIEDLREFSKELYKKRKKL
# [8] = target: Calcium-dependent protein kinase 4 (Plasmodium falciparum (isolate 3D7)) (UniProt Q8IBS5); assay: PfCDPK4 kinase inhibitors, biochemical, TCAMS library (AID 1159588; cut-off not given, nearly all actives have IC50 up to about 0.91 µM); details: recombinant PfCDPK4, Kinase-Glo ATP depletion luminescence
# Sequence of Calcium-dependent protein kinase 4 (Plasmodium falciparum (isolate 3D7)) (Q8IBS5 whole entry, looked up): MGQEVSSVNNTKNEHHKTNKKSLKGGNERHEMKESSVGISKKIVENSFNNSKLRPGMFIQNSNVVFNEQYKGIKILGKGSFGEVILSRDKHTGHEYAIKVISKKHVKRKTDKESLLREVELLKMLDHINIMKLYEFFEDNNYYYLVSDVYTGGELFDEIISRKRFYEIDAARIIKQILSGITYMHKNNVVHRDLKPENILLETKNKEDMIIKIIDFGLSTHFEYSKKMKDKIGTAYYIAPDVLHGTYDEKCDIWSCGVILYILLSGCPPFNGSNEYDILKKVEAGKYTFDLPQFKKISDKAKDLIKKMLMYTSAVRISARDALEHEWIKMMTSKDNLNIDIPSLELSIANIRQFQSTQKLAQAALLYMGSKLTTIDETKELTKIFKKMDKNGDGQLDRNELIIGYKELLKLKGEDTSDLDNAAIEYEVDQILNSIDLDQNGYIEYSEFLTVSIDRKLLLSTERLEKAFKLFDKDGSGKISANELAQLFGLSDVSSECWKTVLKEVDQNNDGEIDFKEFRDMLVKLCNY
SMILES,growth inhibition [1],inhibition [2],inhibition [3] [%],growth inhibition [4],outcome [5],outcome [6],outcome [7],outcome [8]
COc1cccc2c(NN=Cc3ccccc3Cl)cc(C)nc12,100% (active),22%,-2,102% (active),inactive,inactive,inactive,inactive
CN(C)Cc1ccc2cc(NC(=O)c3ccc(-c4ccc(Cl)cc4)cc3)ccc2n1,30%,60% (active),-1,86% (active),inactive,inactive,inactive,inactive
Nc1c2c(nc3cc(NC(=O)c4ccc([N+](=O)[O-])cc4)ccc13)CCCC2,58% (active),11%,-2,100% (active),inactive,inactive,inactive,inactive
O=C(Nc1ccc2nc(-c3ccc4nc(NC(=O)C5CCCCC5)sc4c3)[nH]c2c1)C1CCCCC1,68% (active),84% (active),-9,100% (active),inactive,inactive,inactive,inactive
CCCCCCCc1c(C)[nH]c2cc(OC)ccc2c1=O,98% (active),5%,-5,99% (active),inactive,inactive,inactive,inactive
CCc1cccc(-n2nc(OCC(=O)NC3CCCC3)c3cccnc32)c1,13%,2%,-4,94% (active),inactive,inactive,inactive,inactive
CCN(CC)C(=NCCCCCCN=C(/N=C(/N)Nc1ccc(C)cc1)N(CC)CC)/N=C(/N)Nc1ccc(C)cc1,98% (active),10%,-3,97% (active),inactive,inactive,inactive,inactive
CCOc1ccc2nc3cc(NC(=O)c4ccco4)ccc3c(N)c2c1,56% (active),36%,-1,101% (active),inactive,inactive,inactive,inactive
CC1(C)N=C(N)N=C(N)N1OCCCNC(=O)c1ccc(C(=O)NCCCON2C(N)=NC(N)=NC2(C)C)cc1,96% (active),0%,3,91% (active),inactive,inactive,inactive,inactive
Fc1ccc2nc(-c3cccc(-c4cccc(CN5CCN(c6cnccn6)CC5)c4)c3)[nH]c2c1,35%,17%,-2,93% (active),inactive,inactive,inactive,inactive
CC1(C)C=C(c2ccncc2)c2cc(Cl)ccc2O1,22%,-4%,1,97% (active),inactive,inactive,inactive,inactive
C(=N\Nc1nccc2sc(-c3cccnc3)cc12)/c1ccncc1,94% (active),65% (active),7,101% (active),inactive,inactive,inactive,inactive
O=C(NC1CCN(CCC[C@]2(c3ccc(Cl)c(Cl)c3)CCCN(C(=O)c3ccccc3)C2)CC1)c1ccc(F)cc1,68% (active),52% (active),-1,90% (active),inactive,inactive,inactive,inactive
CS(=O)(=O)c1ccc(-c2cnc(N)c(-c3cccc(CO)c3)c2)cc1,51% (active),-4%,0,98% (active),inactive,inactive,inactive,inactive
COc1ccc(Nc2nc(NCc3cccc(NS(C)(=O)=O)c3)cc(-c3ccc(OC)cc3)n2)cc1,5%,-7%,5,84% (active),inactive,inactive,inactive,inactive
Cc1cccc2[nH]c(-c3cccc(-c4cccc(NC(=O)CN5CCN(C)CC5)c4)c3)nc12,99% (active),76% (active),-1,101% (active),inactive,inactive,inactive,inactive
O=C(Nc1ccc(OC2CCN(Cc3ccsc3)CC2)c(Cl)c1)c1ccc(F)cc1,83% (active),31%,0,98% (active),inactive,inactive,inactive,inactive
COc1ccc2nccc([C@@H](O)CN3CCC(NCc4cc5ccccc5[nH]c4=O)CC3)c2c1,-3%,-6%,3,97% (active),inactive,inactive,inactive,inactive
CC(=O)Nc1ccc(Nc2cc(C)nc(Nc3ccc(NC(C)=O)cc3)n2)cc1,65% (active),4%,-2,99% (active),inactive,inactive,inactive,inactive
CCc1ccc(NC(=O)c2cccc(CN3CCCN(Cc4ccc(OC)cc4)CC3)c2)cc1,-6%,35%,5,97% (active),inactive,inactive,inactive,inactive
